Source: PubChem BioAssay (Broad Institute)
Rows were chosen to be rich in hits. Some 2.3% of all compounds tested hit in one or more screens of this group.
ID4 SMM: binders of human ID4 protein | P47928 | small molecule microarray, Flag-ID4 binding, fluorescence F/B | calls only | actives 1.2% (n = 31,000) | AID 624137; call rule not given here;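 further: a binder raises fluorescence above local background on the spot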
Target sequence (P47928 whole entry, looked up): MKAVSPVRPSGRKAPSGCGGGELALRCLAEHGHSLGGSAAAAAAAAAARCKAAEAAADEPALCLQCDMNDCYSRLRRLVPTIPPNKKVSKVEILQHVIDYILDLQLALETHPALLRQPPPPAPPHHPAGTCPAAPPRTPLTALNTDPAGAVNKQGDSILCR
p53 PUMA act: re-activators of the mutant p53 pathway | SW480 PUMA-promoter luciferase, p53 mutant reactivation | activation, % at 9.98 µM | actives 1.5% (n = 28,000) | AID 624151; in the data active means activation above about 52%; inconclusive means no clear call, values can overlap the other calls
Hits are given with their value; n = inactive; u = inconclusive; x = no result shown; + = active, no number.

SMILES	ID4 SMM	p53 PUMA act
O=C(CSc1nnc(-c2cccc([N+](=O)[O-])c2)n1-c1ccccc1)c1ccc(Br)cc1	n	u
C[C@H]1CN([C@@H](C)CO)C(=O)c2cc(-c3cccc(C(=O)N(C)C)c3)cnc2O[C@H]1CN(C)S(=O)(=O)c1cccc(F)c1	x	n
O=C(C[C@@H]1C=C[C@@H](NC(=O)Nc2ccccc2F)[C@H](CO)O1)NCc1ccc(F)cc1	n	x
CCC(Oc1ccccc1)C(=O)Nc1cccc(NC(C)=O)c1 (stereo unspecified)	n	n
O=C(CSc1nc(Nc2ccccc2)nc(N2CCOCC2)n1)Nc1ccccc1Cl	n	n
CC1=CCC(C(=O)O)C(C(=O)Nc2ccccc2NC(=O)c2ccc(C(F)(F)F)cc2)C1 (stereo unspecified)	n	108
COc1ccccc1OCC(=O)Nc1cccc(-c2nnc(-c3ccco3)o2)c1	n	62
COCC(=O)N[C@@H]1CC[C@H](CC(=O)N2CCCCC2)O[C@@H]1CO	n	x
O=C(CCN1C(=O)c2ccccc2C1=O)Oc1c(-c2ccccc2)oc2ccccc2c1=O	n	54
Cc1cc(Cl)ccc1OC(C)C(=O)Nc1cccc(-c2nnc(-c3ccccc3)o2)c1 (stereo unspecified)	n	85
CCCNC(=O)N(C)C[C@@H]1Oc2ncc(-c3ccccc3)cc2C(=O)N([C@@H](C)CO)C[C@H]1C	x	n
O=C(O)COc1ccc(NC(=O)c2ccc(NC(=O)c3ccco3)cc2)cc1	+	n
COc1ccc(OC)c(NC(=O)COc2ccc(C(C)(C)C)cc2)c1	n	64
CC(C)NS(=O)(=O)c1ccc(OCC(=O)N2CCOCC2)cc1	n	n
CCOC(=O)c1c(NC(=O)CSc2nnc3ccc4ccccc4n23)sc(C)c1C	n	n
C[C@@H]1CN([C@@H](C)CO)C(=O)c2cc(NS(C)(=O)=O)ccc2O[C@@H](C)CCCCO[C@H]1CN(C)S(=O)(=O)c1cccs1	+	n
COc1cc2nc3occc3c(OC)c2cc1OCC(O)C(C)(C)O (stereo unspecified)	n	n
O=C(NCc1ccco1)c1cc(-c2cccnc2)nc2ccc(Br)cc12	n	n
Cc1nc(SC(C(=O)c2ccccc2)c2ccccc2)nc2c1CCCC2 (stereo unspecified)	n	n
CCCn1c2ccccc2c2nnc(SCCN3CCCCC3)nc21	+	n
Cc1cc(C)c(NC(=O)CSc2nnc(-c3ccc(Br)cc3)o2)c(C)c1	n	n
C[C@H]1CCCCO[C@@H](CN(C)C(=O)C2CCCCC2)[C@@H](C)CN([C@@H](C)CO)C(=O)c2cc(NC(=O)c3ccncc3)ccc2O1	n	n
Cc1ccc(C)c(OCC(=O)Nc2cccc(-c3nnc(-c4ccco4)o3)c2)c1	n	102
Cc1cc(Cl)ccc1NC(=O)Cn1cnc2sc(C)c(-c3ccc(F)cc3)c2c1=O	n	n
O=C(O)CCCc1c[nH]c2ccccc12	+	n
SMILES	ID4 SMM	p53 PUMA act
C[C@H]1CN([C@@H](C)CO)C(=O)c2cc(-c3cncnc3)cnc2O[C@H]1CN(C)C(=O)Cc1ccccn1	x	n
N#Cc1c(NC(=O)CSc2n[nH]c(-c3ccc(Cl)cc3)n2)sc2c1CCCC2	n	n
CCN(CC(=O)Nc1ccccc1C(F)(F)F)S(=O)(=O)c1ccc(Cl)cc1	n	n
O=C(CCSc1nc(-c2ccccc2)cs1)Nc1ccccc1	n	n
Cc1nc(SCC(=O)Nc2cc(C(F)(F)F)ccc2Cl)nc2c1CCCC2	n	n
Cc1ccc(NS(=O)(=O)c2cc(C(=O)Nc3ccccc3C(=O)N3CCCC3)ccc2C)c(C)c1	n	n
CNc1ccccc1C(=O)OC1OC(C)C(O)C(O)C1O (stereo unspecified)	+	n
O=C(C[C@H]1CC[C@@H](NC(=O)C2CCC2)[C@@H](CO)O1)NCCCN1CCOCC1	+	x
Cc1ccc(C)c(N(CC(=O)Nc2ccc(Br)c(Cl)c2)S(C)(=O)=O)c1	n	n
CC(C)Cc1ccc(C(C)C(=O)Nc2cccc(-c3cnco3)c2)cc1 (stereo unspecified)	n	n
Cc1cc(OCC(=O)Nc2cccc(-c3nnc(-c4ccccc4)o3)c2)cc(C)c1Cl	n	u
Cc1cccc(OCCCn2c(CO)nc3ccccc32)c1	n	n
CC(=O)Nc1ccc(OCC(O)CNC2CCCC2)cc1 (stereo unspecified)	n	n
COc1cc(OC)cc(-c2nnc(SCC(=O)Nc3ccccc3)o2)c1	n	102
O=C(COc1ccc(C(=O)Nc2ccc(F)cc2)cc1)Nc1ccccc1C(F)(F)F	n	n
COc1cc(O)cc2occ(-c3ccc(O)cc3)c(=O)c12	n	n
C[C@@H]1CN([C@@H](C)CO)C(=O)c2cc(/C=C/c3ccccc3)cnc2O[C@H]1CN(C)C(=O)Nc1ccccc1F	+	n
C[C@@H]1CCCCO[C@@H](CN(C)Cc2ccncc2)[C@H](C)CN([C@H](C)CO)C(=O)c2cc(NC(=O)Nc3ccccc3)ccc2O1	+	n
CNC[C@@H]1Oc2ncc(-c3ccc(OC)cc3)cc2C(=O)N([C@H](C)CO)C[C@H]1C	+	n
Cc1cccc(C)c1OCC(=O)Nc1ccccc1C#N	n	n
CC(C)Oc1ccc2c(=O)c3cc(C(=O)O)ccc3oc2c1	n	71
CNC[C@@H]1Oc2ncc(C3=CCCC3)cc2C(=O)N([C@@H](C)CO)C[C@@H]1C	n	n
CC(=O)NNC(=O)N1Cc2ccccc2Oc2ccc(Cl)cc21	+	n
O=C(COc1ccc(Br)cc1)Nc1cccc(-c2nc3ccccc3o2)c1	n	74
C[C@H](CO)N1C[C@H](C)[C@H](CN(C)S(=O)(=O)c2cccs2)OCCCC[C@H](C)Oc2ccc(NS(C)(=O)=O)cc2C1=O	n	n
SMILES	ID4 SMM	p53 PUMA act
C[C@@H]1CN([C@H](C)CO)C(=O)c2cc(C#CC3CC3)cnc2O[C@@H]1CN(C)C(=O)C1CCCCC1	n	x
COc1ccccc1NC(=O)c1c(NC(=O)c2ccco2)sc(C)c1C	n	76
O=C(CSc1nc2ccccc2s1)Nc1ccc(N2CCOCC2)c(Cl)c1	n	n
COc1ccccc1NC(=O)c1c(NC(=O)COc2ccccc2)sc(C)c1C	n	n
Cc1c(C(=O)Nc2nnc(SC/C=C/c3ccccc3)s2)oc2ccccc12	n	54
Cc1nnc(SCc2cc(=O)[nH]c(Nc3nc(C)c4ccccc4n3)n2)s1	n	n
COc1ccc(Cl)cc1N(CC(=O)Nc1cc(Cl)cc(Cl)c1)S(C)(=O)=O	n	n
Cc1noc(C)c1NC(=O)N(C)C[C@@H]1OCCCC[C@H](C)Oc2ccc(NS(=O)(=O)c3cn(C)cn3)cc2C(=O)N([C@@H](C)CO)C[C@H]1C	n	n
CN(C)CC(=O)Nc1ccc2c(c1)[C@H]1C[C@H](CC(=O)NCc3cc(F)ccc3F)O[C@H](CO)[C@H]1O2	n	n
C[C@@H]1CCCCO[C@@H](CN(C)S(=O)(=O)c2cccs2)[C@@H](C)CN([C@H](C)CO)C(=O)c2cc(NS(C)(=O)=O)ccc2O1	n	n
C[C@@H]1CN([C@@H](C)CO)C(=O)c2cc(-c3ccncc3)cnc2O[C@H]1CN(C)C	+	x
